Data on 109 sequences can be found in the supplement of paper PMC3334620.

Whole data set: some 33,000 sequences, median “E-score (-0.5 to 0.5)” near -0.054, cut for the highest 2% near 0.35. The full list was thinned out, with the highest values kept by preference.

The target of the assay is T1, Stb5 (UniProt P38699).
T1 sequence: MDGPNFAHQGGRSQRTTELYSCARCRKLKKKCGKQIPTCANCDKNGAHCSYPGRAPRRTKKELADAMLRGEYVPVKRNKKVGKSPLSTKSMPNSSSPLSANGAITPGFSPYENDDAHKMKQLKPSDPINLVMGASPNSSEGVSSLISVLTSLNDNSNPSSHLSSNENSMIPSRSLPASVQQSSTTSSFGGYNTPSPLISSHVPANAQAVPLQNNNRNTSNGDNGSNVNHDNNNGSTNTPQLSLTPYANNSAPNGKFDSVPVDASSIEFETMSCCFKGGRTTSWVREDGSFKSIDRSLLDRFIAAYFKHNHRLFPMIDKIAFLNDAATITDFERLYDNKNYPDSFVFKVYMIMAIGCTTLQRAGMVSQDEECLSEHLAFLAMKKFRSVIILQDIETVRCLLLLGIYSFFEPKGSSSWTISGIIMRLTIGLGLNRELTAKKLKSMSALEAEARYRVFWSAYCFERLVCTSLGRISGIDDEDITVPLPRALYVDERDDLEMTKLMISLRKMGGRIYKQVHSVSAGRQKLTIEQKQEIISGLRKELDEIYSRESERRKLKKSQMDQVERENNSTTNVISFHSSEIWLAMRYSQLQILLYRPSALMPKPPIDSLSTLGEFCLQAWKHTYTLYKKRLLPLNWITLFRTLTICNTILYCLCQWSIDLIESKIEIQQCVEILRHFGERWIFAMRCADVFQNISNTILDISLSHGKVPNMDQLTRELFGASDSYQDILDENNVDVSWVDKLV
Put plainly: PBM E-score (8-mer binding enrichment) (E-score (-0.5 to 0.5)); higher = stronger / more preferred TF binding. The conditions noted are these: protein concentration: 200 nM; construct: GST-full length. Put shortly: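 Each ungapped eight-base word and its reverse complement, pooled, received an E-score from the Universal PBM Analysis Suite. Underlying scans, normalised with masliner, recorded fluorescent anti-GST bound to GST-tagged yeast transcription factors. These were applied at about 100-200 nM to universal all-10-mer Agilent arrays double-stranded by primer extension.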
In the case of GAGCCTCC, the “PBM E-score” value is -0.123.

In the case of ACGCTGGC, the “PBM E-score” value came out at -0.0211.

Consider CGCTTACG, for which the “PBM E-score” value was determined as 0.123.

With GGGTACTA, the “PBM E-score” value was -0.0611.

On to CGCCGGCA, for which the “PBM E-score” value was 0.354.

For ACCGCACG, the “PBM E-score” value came to 0.153.

Turning to AGGTCCGA, the “PBM E-score” value was found to be 0.412.

As to AGCGGGCC, the “PBM E-score” value amounted to 0.23.

Regarding CAACAATG, the “PBM E-score” value was determined as -0.0552.

With AGTGCCGC, the “PBM E-score” value came out at 0.381.

As for GTGGTCAA, the “PBM E-score” value worked out at -0.291.

For the sequence AGCAACCA, the “PBM E-score” value was -0.068.

Regarding AATACCGC, the “PBM E-score” value was 0.454.

AGGGGTTC: the “PBM E-score” value was -0.15.

As to AACACCGA, the “PBM E-score” value stood at 0.479.

Regarding ATCTCTCC, the “PBM E-score” value is 0.216.

As for CCCGACGG, the “PBM E-score” value stood at 0.437.

CCAGCGCG: the “PBM E-score” value is -0.0713.

For the sequence CTGAAATA, the “PBM E-score” value is -0.0506.

CGGACATC: the “PBM E-score” value was 0.256.

Turning to AGGGAGTA, the “PBM E-score” value was -0.109.

On to GCCGCCCA, for which the “PBM E-score” value was 0.19.

Consider ACCGATGA, for which the “PBM E-score” value was found to be 0.264.

Take GATCCGGA: the “PBM E-score” value was 0.227.

With AATCACCA, the “PBM E-score” value amounted to -0.0307.

Turning to AATCTCCT, the “PBM E-score” value is -0.0106.

For the sequence CCGTGTTC, the “PBM E-score” value came to 0.137.

As to CACAACGG, the “PBM E-score” value turned out to be 0.166.

As to ACGATCCT, the “PBM E-score” value was -0.231.

Take CGAAGTTC: the “PBM E-score” value was -0.147.

Regarding CGGGCATA, the “PBM E-score” value amounted to 0.419.

CGCGTTCC: the “PBM E-score” value amounted to 0.0249.

Turning to CGACGGAC, the “PBM E-score” value amounted to 0.368.

Regarding ACATAGAA, the “PBM E-score” value stood at -0.0458.

On to AACCGTCG, for which the “PBM E-score” value is 0.212.

With AGCTATCG, the “PBM E-score” value was -0.103.

As for ACAAAGCA, the “PBM E-score” value is -0.0624.

Consider ATATCCGA, for which the “PBM E-score” value is 0.37.

As for ACGCCTAT, the “PBM E-score” value was -0.198.

With CGCGGTGC, the “PBM E-score” value is 0.378.

Turning to CCTCTAAA, the “PBM E-score” value was -0.196.

ACTTCGCT: the “PBM E-score” value was -0.0885.

ACCTTACA: the “PBM E-score” value is -0.0752.

Regarding GATGCCCA, the “PBM E-score” value was -0.136.

Consider ATATACCC, for which the “PBM E-score” value was determined as 0.371.

As for CATTTTAG, the “PBM E-score” value is 0.189.

As for AACGAACC, the “PBM E-score” value is -0.116.

Regarding ACAGCGGG, the “PBM E-score” value came out at 0.332.

As for ACCGCCGT, the “PBM E-score” value came out at 0.38.

On to CGGATTTA, for which the “PBM E-score” value worked out at 0.452.

As for CACTGTCA, the “PBM E-score” value was -0.352.

On to ACCCCGAG, for which the “PBM E-score” value came to 0.351.

For the sequence CTGTGGCA, the “PBM E-score” value came out at -0.279.

CGCGGTAG: the “PBM E-score” value was 0.249.

For the sequence CGGATCTA, the “PBM E-score” value was determined as 0.424.

In the case of AATATCCC, the “PBM E-score” value amounted to 0.291.

For GCACTCAA, the “PBM E-score” value is -0.0587.

AACCGCTG: the “PBM E-score” value is 0.0244.

For AGTCCGTA, the “PBM E-score” value is 0.284.

Turning to GACACCGA, the “PBM E-score” value was 0.442.

Turning to ACTCGTCA, the “PBM E-score” value turned out to be -0.163.

On to ACTCCGCG, for which the “PBM E-score” value is 0.357.

For ACCAGGCA, the “PBM E-score” value is -0.187.

For GGGGCGGA, the “PBM E-score” value is 0.293.

Turning to AATCCGAC, the “PBM E-score” value amounted to 0.257.

For the sequence CTGAATCA, the “PBM E-score” value is -0.177.

Regarding CTCTTAAA, the “PBM E-score” value came to -0.0109.

In the case of GACCGATC, the “PBM E-score” value was 0.323.

As for GACTCCGC, the “PBM E-score” value was 0.333.

Consider AACGCGAC, for which the “PBM E-score” value was determined as -0.173.

For GATTTGAC, the “PBM E-score” value is 0.0761.

On to AATCAATT, for which the “PBM E-score” value was -0.151.

As to ACCGGGGG, the “PBM E-score” value was 0.286.

As for ATACCCGG, the “PBM E-score” value turned out to be 0.239.

With AAGGCGCT, the “PBM E-score” value was 0.109.

For the sequence AAGTACCA, the “PBM E-score” value is -0.0936.

Turning to CAGCGTGC, the “PBM E-score” value is 0.0885.

As for GCTCGGCA, the “PBM E-score” value was 0.122.

Regarding AAATACCG, the “PBM E-score” value worked out at 0.432.

As for AAGGATCT, the “PBM E-score” value is -0.117.

On to GGCCCGAC, for which the “PBM E-score” value was found to be 0.358.

With CACCCCGA, the “PBM E-score” value was 0.325.

For the sequence GACGGACC, the “PBM E-score” value is 0.316.

CACCGGTG: the “PBM E-score” value was found to be 0.408.

Regarding GGCCGGCC, the “PBM E-score” value was determined as 0.15.

For the sequence ACGGGCCG, the “PBM E-score” value is 0.194.

In the case of CGAGTTTA, the “PBM E-score” value is 0.179.

For the sequence GTGAAGCA, the “PBM E-score” value came out at -0.165.

On to ACCATCCA, for which the “PBM E-score” value is -0.118.

Take CCCAAGGA: the “PBM E-score” value was determined as -0.0196.

In the case of CAATTCGC, the “PBM E-score” value amounted to 0.0656.

Turning to AAGCCTCT, the “PBM E-score” value was -0.318.

Take CTTCCCCA: the “PBM E-score” value came out at -0.184.

CGTCCGTC: the “PBM E-score” value was 0.21.

Consider CCCACCGC, for which the “PBM E-score” value came to 0.221.

For AAAACGCC, the “PBM E-score” value was 0.368.

As to CGGTGCAC, the “PBM E-score” value is 0.0634.

On to CGCCTCGA, for which the “PBM E-score” value is 0.0565.

On to GGTATTAC, for which the “PBM E-score” value is 0.386.

With ATAACTCG, the “PBM E-score” value is 0.0637.

With CTACTCCC, the “PBM E-score” value is -0.0111.

Take CAGTCCGG: the “PBM E-score” value is 0.189.

For ACCCCGGG, the “PBM E-score” value was found to be 0.392.

Take AACCGCGC: the “PBM E-score” value is 0.273.

Take CCAGAAAA: the “PBM E-score” value is -0.296.

In the case of ACCCTGCG, the “PBM E-score” value was found to be -0.165.

CCAGGCCA: the “PBM E-score” value came out at -0.312.

ATTCCGTC: the “PBM E-score” value was 0.141.

On to CCCCGGTC, for which the “PBM E-score” value amounted to 0.369.
